In PubChem BioAssay (Tox21) one finds max response and Potency data, which are given here for 17 compounds.

Values joined by “and” are separate entries in the source; they are usually repeats but may differ in a detail not shown here. Equal values may be shown once. Records with an inconclusive call do not appear. A structure can be active in one record and inactive in another. A number with no mark means an inactive call. Active and inactive are the calls of the source. The call rests on the fitted dose curve; in most records, active means well fitted cell-killing curve with a large enough effect in the repeat runs; inconclusive means weak or mixed curves, or effect the other way; inactive means flat fitted curve, though single readings scatter.
On the % scale 0 is the no-effect control and ±100 the full control effect; potency means the concentration at half of the fitted maximal effect.

This experiment is described as follows: qHTS RealTime-Glo MT Cell Viability Assay in HEK293 cells - 40 hour (AID 1224874). Further: nearly all actives have a fitted effect of over 50% in size. As to conditions: RealTime-Glo luminescence; max response: stronger effect = lower value. The essentials: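 qHTS format; HEK293 cells with NanoLuc/prosubstrate reagent, 37 C/5% CO2 for 5 h pre-dosing; compounds 23 nL in DMSO; luminescence at each time point reflects viable cells.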
With `C=Cc1ccc(C)cc1`, the max response is -4.48% and 7.7%. The same measure, in the same setting: to `O=c1[nH]cnc2[nH]ncc12` belongs -0.951% and 0.0063%; to `CCOCC(=O)O`, -1.6% and 8.63%. With `COc1ccccc1OCC(O)CO` (stereo not drawn), the max response is 1.4% and 1.84%. For `CCCCCCCC=O`, the max response was 1.74% and 27%.

Take `CC(=O)Oc1ccc(C)cc1`: the max response was 7.12% and 1.96%. Take `CSc1ccc(Cl)cc1`: the max response is -0.983% and -3.28%. The same measure, in the same setting: to `CN1C(=O)CC[C@H]1c1cccnc1` belongs 1.45% and 7.43%; to `C=CC(=O)OCCC(=O)O`, -1.71% and -0.811%. In the case of `CNC(=S)N(C)C`, the Potency is 11.6 µM (active) and the max response is 3.02%. In the case of `CCCOC(=O)c1ccccc1`, the max response was 4.73% and -2.32%. The same measure, in the same setting: to `Cc1ccc(S(=O)(=O)N=C=O)cc1` belongs 0.611% and -0.578%. The same measure, in the same setting: to `Cc1ccc(C(C)C)c(O)c1` belongs -11.7% and 0.827%. The same measure, in the same setting: to `CCNc1cccc(C)c1` belongs -1.66% and 8.48%; to `CCCCOC(=O)c1ccc(N)cc1`, 0.814%; to `CCCCCCC=O`, 0.391% and 24.5%. Regarding `CC(CCl)OP(=O)(OC(C)CCl)OC(C)CCl` (stereo not drawn), the max response is -21.3% and -15.3%.
